# Experimental data published in PubChem BioAssay AID449762 (Southern Research Specialized Biocontainment Screening …, 2010).
# Several values for one entry are separate records, joined by “and”; a condition that tells them apart may be missing. Identical values can stand only once. The whole screen tested about 330,000 compounds, of which about 1,900 (0.58%) were called active. Inconclusive results (about 4%) are left out. These entries were drawn from the full list. Results with a measured potency or affinity are listed apart. Unmarked numbers belong to inactive results. Cut-off read from the data, not from the text of the source: inconclusive = inhibition above about 70% without an active follow-up result; inactive = below that.
# Experiment: M. tuberculosis growth inhibition, HTS (AID 449762);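 note: bacterial growth assessed after seven days of incubation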
# Settings: M. tuberculosis H37Rv growth inhibition, 7H9 media; at 25 µM; stronger effect = higher value
row,SMILES,inhibition
1,CCOC(=O)c1c(NC(=O)CSc2nnc(C)s2)sc2c1CCC(CC)C2 (configuration not stated),-2.5%
2,COC(=O)C1=C(N)OC2=C(C(=O)CC(C)(C)C2)C1c1ccccc1OCC#N (configuration not stated),4.16%
3,Cc1ccc(NC(=O)C2CCCN(c3ncccn3)C2)c(C)c1 (configuration not stated),7.16%
4,CCCc1ccc2oc(C(=O)N(C)Cc3ccn[nH]3)c(C)c2c1,4.45%
5,CCCc1ccc2oc(C(=O)N(C)Cc3cnccn3)c(C)c2c1,-5.84%
6,Cc1cc(C)c(NC(=O)CSc2nnc(CN3CCOCC3)n2C)c(C)c1,-5.19%
7,Cc1ccc(NC(=O)CSc2nnc(Cc3ccccc3)o2)cc1,-3.22%
8,Cc1cccc(NC(=O)CSc2nnc(Cc3ccccc3)o2)c1,9.03%
9,O=C(COC(=O)CCC(=O)c1ccc(F)cc1)NC1CCCCC1,-5.44%
10,CC12CCC(=O)N1C(C(=O)O)Cc1c2[nH]c2ccccc12 (configuration not stated),6.77%
11,CC1(C)NC(C(=O)O)Cc2c1[nH]c1ccccc21 (configuration not stated),-1.33%
12,CC1Cc2ccccc2N1CC(=O)Nc1cccc(S(N)(=O)=O)c1 (configuration not stated),3.61%
13,CCOc1ccc(CCNC(=O)c2nn(C)c3c2CS(=O)(=O)c2ccccc2-3)cc1OCC,3.57%
14,O=C(NC1CC1)C1CCN(S(=O)(=O)c2cc([N+](=O)[O-])ccc2Cl)CC1,-3.67%
15,O=C(NC1=NCCS1)C1CCN(S(=O)(=O)c2cc([N+](=O)[O-])ccc2Cl)CC1,-7.02%
16,CC(=O)c1cccc(OCc2cc(C(=O)N(C)CCc3cnn(C)c3)no2)c1,1.92%
17,CCN(Cc1cnn(C)c1)C(=O)c1cc(COc2cc(C)c(Cl)c(C)c2)on1,10%
18,COc1ccc(Cl)cc1Nc1cc(C)nc2nc(C)nn12,2.13%
19,COc1ccc(/C=C/C2=CCN(C)CC2)cc1,-5.45%
20,OC(CN1CC=C(/C=C/c2ccc(Br)cc2)CC1)c1ccccc1 (configuration not stated),10.3%
21,Cc1cc(C(=O)NCC(=O)Nc2c(C)cccc2C)c2ccccc2n1,-6.3%
22,O=C(NCCCN1CCOCC1)C1CCN(S(=O)(=O)c2ccccc2)CC1,-0.05%
23,O=C(N/N=C/c1ccc(-c2ccc(S(=O)(=O)Nc3ncccn3)cc2)o1)c1cc2ccccc2cc1O,-7.05%
24,CCCOc1ccc(C(=O)N/N=C/c2ccc(-c3ccc(S(=O)(=O)Nc4ncccn4)cc3)o2)cc1,7.99%

row,SMILES,inhibition
1,CCC1CCC(C(=O)NNC(=O)OC)CC1 (configuration not stated),-7.14%
2,COc1cccc(Nc2nnc(SCC(=O)Nc3sccc3C(N)=O)s2)c1,0.87%
3,Cc1ccc(-c2c[n+](CC(=O)c3cccs3)c3n2CCC3)cc1,-3.4%
4,COc1ccc(C(=O)C[n+]2cc(-c3ccc(OC)cc3)n3c2CCCC3)cc1,5.06%
5,Cc1ccc(-c2c[n+](CC(=O)Nc3c(C)cccc3C)c3n2CCC3)cc1,11.9%
6,Cc1ccc(NC(=O)C[n+]2cc(-c3ccccc3)n3c2CCC3)cc1,5.89%
7,Cc1ccc(C(=O)C[n+]2cc(-c3ccccc3)n3c2CCCCC3)cc1,2.54% and -2.93%
8,Cn1c(NC(=O)C[n+]2cc(-c3ccc(Cl)cc3)n3c2CCC3)cc(=O)n(C)c1=O,-2.19%
9,Cc1c(C(=O)N2CCOCC2)cc(C(C)(C)C)n1-c1ccccc1,-3.73%
10,O=C(OCCNc1nc(-c2ccccc2)nc2ccccc12)c1cccnc1,10.2%
11,COc1ccccc1NC(=O)CN1CCN(C(=O)C2CCCO2)CC1 (configuration not stated),-18.2%
12,NC(=O)CSc1nnc(-c2cc(-c3cccs3)nc3ccccc23)o1,5.91%
13,Cc1sc(NC(=O)CN2CCCC2)nc1-c1ccc2c(c1)CCN2C(=O)c1cccc(F)c1,9.15%
14,CN(C)C(=N)c1n[nH]nc1SCc1ccc(Cl)c(Cl)c1,-2.06%
15,CCCN(CC1CC1)C(=O)COC(=O)c1oc2ccc(OCC)cc2c1C,2.37%
16,CCOc1ccc(N2C(=O)c3ccc(C(=O)OCc4c(C)noc4C)cc3C2=O)cc1,-11.4%
17,COc1ccc(CNC(=O)c2cc(C3CC3)on2)cc1,8.82%
18,O=C(NC(=S)N1CCc2ccccc21)c1ccccc1Br,6.29%
19,O=C(c1ccc(Br)o1)N1CCc2ccccc21,-3.15%
20,CC(OC(=O)c1cccnc1Cl)C(=O)Nc1ccc2c(c1)OCO2 (configuration not stated),0.24%
21,C=CCOc1cccc(C2C(C(=O)c3ccco3)=C(O)C(=O)N2CCN(CC)CC)c1 (configuration not stated),-1.23%
22,CCCOC(=O)c1cc(-c2ccc(C=O)o2)ccc1Cl,9.94%
23,CCOC(=O)c1ccc(-c2ccc(C=O)o2)cc1,12.7%
